# Reference: the OligoGym collection
# Biological target: F2R
# Test: pooled miR-30 sensor sort-seq; sequence = guide strand
# Settings: shRNA
row,Sequence,sensor-assay potency score (higher = more potent)
1,TAGGATATCACATTCTGCTTTG,-0.448
2,TAACACCGTCATCTCGTCCTGT,-0.174
3,TTTCTGGCCAATCTGTGTCTGA,-0.414
4,TTTCATGGTCATTACCTCCTAG,0.0335
5,TACACATACATCACACTCTATG,-1.1
6,TTACTTGCCATCAACTGCCCAC,-0.043
7,TATCACATTCTGCTTTGCCAGT,-0.848
8,TTACACATACATCACACTCTAT,-0.0427
9,ATAGACACATAACAGACCGTGG,-0.63
10,TTATTCAGGTTACTAGAGCAGG,-0.622
11,TTCAGGGCTAAACTCTACCAAC,-1.3
12,TTTCAGGATGAACACAACGATG,-1.75

# Biological target: FABP1
# Test: as above
# Settings: shRNA
row,Sequence,sensor-assay potency score (higher = more potent)
1,TGAACTTGAAGTGCTTCCCATT,-0.823
2,ATTCTCTTGAAGACAATGTCAC,-0.0218
3,TTTTGAAAGTTGTCACCAGTTT,-0.569
4,TTTGGATCACTTTGGACCCAGC,-1.41
5,TTCCGGCAGACCGATTGCCTTC,-1.36
6,TTTTTGAAAGTTGTCACCAGTT,-0.333
7,TTCCTGGCTCTGCAGTTGGTAC,-1.83
8,TTTTGGATCACTTTGGACCCAG,-0.408
9,TTGAGTTCGGTCACAGACTTGA,-0.0189
10,TTTGAAAGTTGTCACCAGTTTA,-0.997
11,TGAACCACTGTCTTGACTTTCT,-0.394
12,TCGTTTTGGATCACTTTGGACC,-1.43
13,TTCCAACTGAACCACTGTCTTG,-1.23
14,TTTCCTGGCTCTGCAGTTGGTA,-0.913
15,TTGAAGACAATGTCACCCAATG,-1.17
16,AACCACTGTCTTGACTTTCTCC,-0.372
17,TTATTGTCACCTTCCAACTGAA,-0.686
18,TATTGTCACCTTCCAACTGAAC,-1.49
19,TTTATTGTCACCTTCCAACTGA,0.758
20,ACTGTCTTGACTTTCTCCCCTG,-0.45
21,TCTTGAAGACAATGTCACCCAA,0.0461
22,TCCAACTGAACCACTGTCTTGA,-0.148
23,TTGTCTCCAGCTCACATTCCTC,-1.37

# Biological target: FABP9
# Test: as above
# Settings: shRNA
row,Sequence,sensor-assay potency score (higher = more potent)
1,TAGTGTCCTGGAAAGAACTTTC,-1.06
2,TTAGTGTCCTGGAAAGAACTTT,-0.461
3,TTACTTTCCGGTTGTCTGCTGT,-0.00906
4,TTTCTTTTGATTGTTGTCTCTT,0.171
5,TATGGTGCTCTTTACTTTCCGG,-0.345
